PubChem BioAssay AID651725 (National Center for Advancing Translational Sciences (NCATS), 2012)
The whole screen tested about 360,000 compounds, of which about 2,000 (0.56%) were called active. Another 2% or so got no clear call; they are omitted. The entries come from a sample that favours actives as a whole. Values without a mark were called inactive. Rule as the data show it: active = activity change below about -65%; inconclusive = mostly about -30% to -63%; inactive = weaker than that.

Molecular target: Homeobox protein SIX1 (Homo sapiens) + Protein phosphatase EYA2 (Homo sapiens) (UniProt Q15475+O00167)
Assay: qHTS Assay for Inhibitors of the Six1/Eya2 Interaction
Conditions: AlphaScreen GST-Six1/His-Eya2 binding, biochemical; stronger effect = lower value
Summary of the method: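 GST-Six1 + His-Eya2 (5X stock: 250/500 nM); Tris pH 8.0, 300 mM NaCl, 0.05% BSA, 0.02% Tween 20; GSH donor/Ni acceptor beads; 1 h 37 °C dark; AlphaScreen readout.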
% is scaled to controls: 0 for no effect and ±100 for the full control effect.

Homeobox protein SIX1 (Homo sapiens) + Protein phosphatase EYA2 (Homo sapiens), sequence (O00167 whole entry, looked up): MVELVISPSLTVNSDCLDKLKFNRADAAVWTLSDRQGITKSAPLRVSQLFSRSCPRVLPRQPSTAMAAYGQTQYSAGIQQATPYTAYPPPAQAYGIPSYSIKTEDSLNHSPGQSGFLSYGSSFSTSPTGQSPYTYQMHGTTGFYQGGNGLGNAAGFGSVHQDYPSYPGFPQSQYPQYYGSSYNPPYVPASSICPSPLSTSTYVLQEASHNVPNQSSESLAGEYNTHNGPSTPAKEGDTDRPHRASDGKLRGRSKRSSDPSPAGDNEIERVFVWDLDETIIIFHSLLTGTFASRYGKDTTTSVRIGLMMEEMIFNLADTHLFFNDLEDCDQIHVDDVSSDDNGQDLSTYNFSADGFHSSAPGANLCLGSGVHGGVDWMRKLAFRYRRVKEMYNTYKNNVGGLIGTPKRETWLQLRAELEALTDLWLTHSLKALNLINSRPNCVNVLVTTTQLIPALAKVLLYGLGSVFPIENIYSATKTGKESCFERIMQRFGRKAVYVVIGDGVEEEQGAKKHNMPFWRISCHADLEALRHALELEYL
Homeobox protein SIX1 (Homo sapiens) + Protein phosphatase EYA2 (Homo sapiens), sequence (Q15475 whole entry, looked up): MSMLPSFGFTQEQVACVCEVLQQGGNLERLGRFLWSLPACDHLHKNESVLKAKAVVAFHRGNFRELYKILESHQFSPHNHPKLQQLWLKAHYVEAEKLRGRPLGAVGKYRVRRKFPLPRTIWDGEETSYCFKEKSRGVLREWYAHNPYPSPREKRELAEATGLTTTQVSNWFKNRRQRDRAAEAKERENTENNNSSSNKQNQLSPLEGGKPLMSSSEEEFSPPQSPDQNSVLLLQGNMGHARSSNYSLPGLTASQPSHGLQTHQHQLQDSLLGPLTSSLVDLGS

Compound	activity change
CN(Cc1ccccc1)C(=O)[C@@H]1CCCN1C(=O)[C@@H]1CCCN1C(=O)c1c(F)cccc1F	7.39%
COC(=O)C1=CN(c2c(C)cc(C)cc2C)C(N)=C(C#N)C1c1cccc(F)c1 (stereo not given)	-17.6%
COc1cccc(-n2c(SCC(=O)NC3CCS(=O)(=O)C3)nc3ccccc3c2=O)c1 (stereo not given)	-0.378%
C/C(=N/NC(=O)c1ccn(C)n1)c1ccncc1	5.19%
CCN(CC)CCOc1ccc2c(c1)C(=NNC(=O)c1ccccn1)c1cc(OCCN(CC)CC)ccc1-2	-74.3% (active)
Cn1c(SCC(=O)Nc2ccc(Cl)cc2)nc(O)cc1=O	7.12%
CCOC(=O)C1C(C)C(C(C)(C)C)N(S(=O)(=O)c2ccc(C)cc2)C1c1ccccc1 (stereo not given)	6.65%
CN1CCN(C(=O)c2ccc(NC(=O)c3ccc(Br)o3)cc2)CC1	1.67%
CC(=O)c1cc(CN2CCC(n3nccc3NC(=O)c3ccccc3Cl)CC2)cs1	-1.64%
COC(=O)C[C@@H]1C=C[C@@H](NC(=O)c2cccnc2)[C@@H](CO)O1	13.6%
Cn1c(=O)c2c(nc(N/N=C/c3cccs3)n2Cc2ccc(Br)cc2)n(C)c1=O	29.6%
O=C(NCCc1ccccc1)/C(=C\c1ccc([N+](=O)[O-])cc1)NC(=O)c1ccccc1	2.96%
CC(C)N1C(=O)c2ccccc2NC(=O)C1C(=O)NCc1cccs1 (stereo not given)	0%
Cc1nc(CN(C)C(=O)CC2C(=O)NCCN2Cc2ccc(F)cc2)cs1 (stereo not given)	6.54%
CCN1CCN(C(c2cccnc2)c2cc(Cl)c3cccnc3c2O)CC1 (stereo not given)	-90.1% (active)
COC(=O)[C@@]12C[C@@H](CC(=O)NCCCCc3ccccc3)C(=O)N(CCc3ccc(OC)c(OC)c3)C1=CCC(C)(C)C2	-8.99%
Cc1cc(C(=O)N/N=C/c2cc([N+](=O)[O-])cc(C)c2O)n[nH]1	-77.5% (active)
Cc1cc(OCc2ccc(C(=O)Nc3ccc(C(=O)O)cc3)o2)ccc1Cl	-9.21%
CCc1ccc(Oc2coc3cc(OC(=O)c4cc5ccccc5oc4=O)ccc3c2=O)cc1	-6.39%
COC(=O)C[C@@H]1C=C[C@@H](NS(=O)(=O)c2cccc(OC)c2)[C@@H](CO)O1	-2.42%
Cn1cnc(S(=O)(=O)N2C[C@@H](O)COC[C@@H]3O[C@H](CC(=O)NC4CCC4)CC[C@H]32)c1	-0.831%
COc1ccc(C(C(=O)Nc2c(C)cccc2C)N2CCN(c3ccc(C)cc3)CC2)cc1 (stereo not given)	-4.54%
Cc1nccn1-c1ccc(NC(=O)[C@H]2O[C@@H](n3ccc(=O)[nH]c3=O)[C@H](O)[C@@H]2O)cc1	1.11%

Compound	activity change
CCCCCNC(=O)C(c1ccc(OC)cc1)n1c(=O)c(-c2ccccc2)nc2ccccc21 (stereo not given)	5.06%
O=C(CSc1nc2ccccc2o1)N/N=C/c1ccccc1C(=O)O	-67.9% (active)
Cc1c(NC(=O)CSc2nnc(-c3cccnc3)n2N)c(=O)n(-c2ccccc2)n1C	10.2%
N#Cc1ccc(C(C(=O)NCc2ccccc2)n2c(=O)c(-c3ccco3)nc3ccccc32)cc1 (stereo not given)	2.42%
Cc1cc(=O)[nH]c(N/N=C/c2c(C)nn(-c3ccccc3Cl)c2Cl)n1	1.43%
CC(C)c1ccc(Cc2nnc(NCCCO)[nH]c2=O)cc1	4.24%
Cc1ccc(S(=O)(=O)N[C@H]2CCC[C@@H]2O)cc1	7.33%
O=C(N[C@H]1CC[C@H](CC(=O)N2CCCCC2)O[C@@H]1CO)c1cccc(F)c1	-8.77%
Oc1cccc(/C=N/Nc2ccc(Cl)nn2)c1O	-85.5% (active)
O=C(CCN1C(=O)C2C3C=CC(C3)C2C1=O)Nc1ccccc1F (stereo not given)	2.72%
O=C1CCC/C(=N\NC(=O)NC2CCCCC2)C1	4.54%
Cn1c(N)c(C(=O)COC(=O)c2cnc(Cl)c(Cl)c2)c(=O)n(C)c1=O	-92.3% (active)
CCC1OC(C2CC2)CC2=C1C(=O)OC(C)(C)O2 (stereo not given)	-0.697%
COc1ccc(NC(=O)C(c2ccncc2)n2c(=O)c(-c3cc4ccccc4[nH]3)nc3ccccc32)cc1 (stereo not given)	18.4%
O=C(CCC(=O)N/N=C/c1ccc(Br)o1)N/N=C/c1ccc(Br)o1	0.575%
COc1ccc(Cc2nnc(SCC(=O)Nc3ccc(C)c(Cl)c3)[nH]c2=O)cc1	6.59%
NNC(=O)c1nnn(-c2nonc2N)c1CN1CCCC1	4.15%
Cc1cc(NC(=O)CSc2ncc(C(F)(F)F)cc2Cl)no1	1.15%
Clc1ccc(-c2nc3ccccn3c2CN2CCSCC2)cc1	-7.53%
CCOC(=O)N1CCN(C(=O)C2CCN(c3ncnc4c3sc3cccc(F)c34)CC2)CC1	-5.48%
O=C(Oc1cccnc1)c1cc2ccccc2oc1=O	-76% (active)
CCOC(=O)c1nc(Nc2ccc(C(=O)OC)cc2)c2ccccc2n1	-84.8% (active)
